Source: PubChem
KinaseGlo FLuc – Kinase-Glo luciferase inhibition (counter-screen); Kinase-Glo luciferase, ATP luminescence, 8 min; hit rate 0.28% among 200,000; Potency, µM (titrated, usually from 38.3 µM), for inactives: at the highest dose activity change, negative = inhibition, actives largely listed as inhibitors; note: potency is the fitted concentration of half-maximal effect; % is set by controls: 0 for no effect and ±100 for the full control effect; nearly all actives have a fitted effect of over 60% in size
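Compound is pinned into ATP-containing buffer (10 uM ATP, imidazole pH 7.2, 7 mM MgCl2). Kinase-Glo luciferase reagent is then added. Light output is recorded following an 8-min room-temperature incubation.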
PKM2 act – PKM2 (human) enzyme activation. P14618. purified PKM2, Kinase-Glo ATP luminescence, activation; response scale: 0% is enzyme alone, no compound. Potency, µM (doses to about 57.5 µM), without a hit: at the highest dose activation, usual class: activators. hit rate 0.34% among 260,000. AID 1631; note: potency is the fitted concentration of half-maximal effect; % is set by controls: 0 for no effect and ±100 for the full control effect; nearly all actives have a fitted effect of over 55% in size
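ATP formation by purified human PK-M2, quantified via coupled luciferase luminescence after 1 h at room temperature with 0.1 mM ADP and 0.5 mM PEP final.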
GALK inhibitor – blocks human galactokinase activity; AID 1868; Potency, µM (titrated, usually from 57.5 µM), for the others: at the highest dose activity change, negative = inhibition, most hits filed as inhibitors; hit rate 0.007% among 270,000; Purified GALK, Kinase-Glo residual ATP luminescence; note: potency is the fitted concentration of half-maximal effect; % is set by controls: 0 for no effect and ±100 for the full control effect
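Luminescence from leftover ATP (Ultra-Glo luciferase/luciferin) served as read-out after a 1 h room-temperature reaction of 5 nM GALK with 35 uM ATP and 100 uM galactose.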
Tb PFK inh-1 – inhibitors of T. brucei phosphofructokinase | O15648 | T. brucei PFK, ADP-Glo luminescence | Potency, µM (titrated, usually from 57.5 µM), without a hit: at the highest dose activity, negative = inhibition, usual class: inhibitors | hit rate 0.17% among 330,000;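 note: potency is the fitted concentration of half-maximal effect; 0% = uninhibited 1x PFK enzyme wells and -100% = no-enzyme wells; nearly all actives have a fitted effect of over 60% in size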
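Compounds were pin-transferred as a titration series up to 57 uM into substrate buffer (0.5 mM F6P, 0.1 mM ATP, pH 8.0), then 1.25 nM PFK was added and reactions ran 45 min before ADP-Glo detection.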
CBFb-RUNX1 inh – blocks binding between human CBF-beta and RUNX1; Q01196+Q13951; AlphaScreen CBFb-His/RUNX1-biotin binding, biochemical; Potency, µM (doses to about 59.8 µM), without a hit: at the highest dose activity, negative = inhibition, actives largely listed as inhibitors; AID 1477; 230,000 tested, under 10 active; note: % of control where 0% means no effect
Target sequence (Q01196 whole entry, looked up): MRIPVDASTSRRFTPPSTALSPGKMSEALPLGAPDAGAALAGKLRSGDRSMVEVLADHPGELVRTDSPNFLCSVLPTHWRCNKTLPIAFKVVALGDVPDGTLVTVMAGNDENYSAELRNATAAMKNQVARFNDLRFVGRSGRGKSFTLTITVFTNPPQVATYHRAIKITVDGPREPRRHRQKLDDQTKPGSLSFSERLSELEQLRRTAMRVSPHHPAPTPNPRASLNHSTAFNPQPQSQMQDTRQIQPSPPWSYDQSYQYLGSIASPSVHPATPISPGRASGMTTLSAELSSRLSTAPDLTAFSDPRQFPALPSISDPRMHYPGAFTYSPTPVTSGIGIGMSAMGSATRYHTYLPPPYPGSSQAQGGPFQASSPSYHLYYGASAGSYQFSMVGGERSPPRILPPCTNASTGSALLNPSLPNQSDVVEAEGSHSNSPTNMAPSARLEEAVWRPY
Target sequence (Q13951 whole entry, looked up): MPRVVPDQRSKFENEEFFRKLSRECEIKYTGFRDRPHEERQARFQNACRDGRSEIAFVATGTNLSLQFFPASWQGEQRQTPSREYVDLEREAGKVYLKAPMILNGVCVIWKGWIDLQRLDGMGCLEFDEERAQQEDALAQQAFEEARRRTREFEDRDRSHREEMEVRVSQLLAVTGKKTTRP
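CBFb-His/RUNX1-biotin, 30 nM each, preincubated 20 min RT; compound 15 min RT; Ni + streptavidin beads 50 ng each, 90 min RT; AlphaScreen read.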
Tb PFK KinaseGlo – inhibits T. brucei PFK measured by ATP depletion; shares compounds with Tb PFK inh-1; Tb PFK enzyme, ATP depletion, Kinase-Glo Plus luminescence; Potency, µM (series often up to 57.5 µM), for inactives: at the highest dose inhibition; hit rate 47% among 1,100; calls by dose curve; note: potency is the fitted concentration of half-maximal effect; nearly all actives have a fitted effect of over 60% in size
Tb PFK inh-2 – validation of T. brucei phosphofructokinase inhibitors; shares compounds with Tb PFK inh-1; purified T. brucei PFK, ADP-Glo luminescence, 45 min; Potency, µM (top dose mostly 57.5 µM), without a hit: top-dose activity change, negative = inhibition, most hits filed as inhibitors; hit rate 41% among 1,100;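 note: potency is the fitted concentration of half-maximal effect; plate controls were full PFK enzyme control for no effect and no enzyme control for full effect; nearly all actives have a fitted effect of over 60% in size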
The depositor's hits bear a star; ? = inconclusive; . = not tested or not shown; [ ] = remark or other dose. Compounds with a hit are over-represented: about 0.56% of the library has one in this group of screens. Unless noted, calls come from the whole dose curve; as a rule, active = well fitted curve in the direction sought with a large enough effect; inconclusive = small, poorly fitted or top-dose-only effect, or another doubt; inactive = no such curve, though single readings can be large; an effect the other way counts as inactive or inconclusive.

SMILES	KinaseGlo FLuc	PKM2 act	GALK inhibitor	Tb PFK inh-1	CBFb-RUNX1 inh	Tb PFK KinaseGlo	Tb PFK inh-2
Cc1ccc(NC(=O)c2snnc2C)cc1Cl	-0.1%	2.5%	4.6%	-4.6%	4.5%	.	.
O=c1cnn(Cc2ccc(Cl)c(Cl)c2)c2ccccc12	.	3.1%	12.4%	?	.	12µM*	23.9µM*
CCNCCC1(CC)C(=O)NC(=O)NC1=O	-0.6%[7.66 µM]	.	.	.	.	.	.
O=[N+]([O-])c1cccc(CN2CCN(Cc3ccc(Cl)cc3)CC2)c1	6.1%	-2.2%	11.6%	-1.8%	-13.3%	.	.
COc1nccnc1NS(=O)(=O)c1ccc(NCc2cc(Br)ccc2O)cc1	.	6.0%	-5.4%	?	.	?	-18.1%
CC(Cc1ccc(C(C)(C)C)cc1)CN1CCCCC1 (stereo unspecified)	.	.	.	.	2.5%	.	.
O=C(Cc1ccc(Cl)c(Cl)c1)N1CCCCC1CN1CCCC1 (stereo unspecified)	-4.2%	.	.	.	?	.	.
c1ccc(CCN2CCOCC2)nc1	-4.3%[7.66 µM]	.	.	.	.	.	.
N#CCSc1nnc(CNc2cccc(Cl)c2)o1	-6.6%	-9.9%	3.3%	23.9µM*	4.4%	13.5µM*	21.3µM*
COc1ccc(N2CCN(Cc3nc(-c4ccccc4)no3)CC2)cc1	-1.0%	-0.4%	2.1%	23.9µM*	-3.3%	4.2%	3.0%
CNC(=S)NNC(=O)c1cccn(Cc2ccc(Cl)c(Cl)c2)c1=O	-7.2%	-14.5%	-3.5%	8.49µM*	-1.1%	2.69µM*	8.49µM*
COC1=CC(=O)O[C@H](/C=C/c2ccc3c(c2)OCO3)C1	.	.	.	.	22.8%	.	.
COc1ccc(NC2=NC(C)(C)CS2)cc1	0.2%	3.0%	1.5%	-14.5%	0.0%	.	.
O=C(Cl)C(Cl)(Cl)Cl	.	.	.	.	11.4%[21.7 µM]	.	.
COC(=O)c1c(C)ccc2c(O)c3c(cc12)C(=O)c1c2c(cc(O)c1C3=O)[C@@]1(C)O[C@@](C)(O2)[C@@H](O)[C@H](N(C)C)[C@H]1O	-10.5%[7.66 µM]	.	.	.	.	.	.
Cc1cc(NS(=O)(=O)c2ccc(NC(=O)Cc3ccc(Cl)c(Cl)c3)cc2)no1	.	.	.	1.2µM*	.	0.426µM*	0.757µM*
Cc1nc2ccccc2c(=O)n1-c1ccc(C(=O)O)cc1	.	3.7%	1.8%	?	5.8%	.	.
O=c1[nH]c(=O)n(-c2ccc(Cl)cc2)c(O)c1C=Nc1ccc(S(=O)(=O)Nc2nccs2)cc1	1.0%	2.9%	0.4%	-0.1%	-2.2%	.	.
N#Cc1c(N)nc2c(c1N)CC(CCl)O2 (stereo unspecified)	-1.1%	-18.7%	1.0%	?	-2.6%	9.1%	2.7%
CC[n+]1c(SC)ccc2cc(OC)ccc21	-1.8%	-7.2%	-1.2%	-0.3%	-2.9%	.	.
O=C(COC(=O)CCOc1ccccc1)NCc1ccco1	-3.8%	25.0%	-6.1%	?	?	?	?
NS(=O)(=O)c1cccc(NC(=O)Cc2ccc(Cl)c(Cl)c2)c1	-0.5%	2.1%	1.4%	6.01µM*	7.0%	3.01µM*	10.7µM*
O=C1NC(=O)N(c2ccc3c(c2)OCO3)C(=O)/C1=C/c1ccsc1	4.7%	9.3%	-0.1%	-0.1%	-0.8%	.	.
Cc1cc(C)c2oc(C(=O)Nc3ccc(S(=O)(=O)Nc4nccs4)cc3)cc(=O)c2c1	.	-1.0%	4.6%	?	-1.0%	-29.5%	?
COc1ccc(Nc2nc(C)cc(=O)[nH]2)cc1	18.7%	9.4%	-0.5%	12µM*	3.7%	13.5µM*	23.9µM*
SMILES	KinaseGlo FLuc	PKM2 act	GALK inhibitor	Tb PFK inh-1	CBFb-RUNX1 inh	Tb PFK KinaseGlo	Tb PFK inh-2
CC1(C)[C@@H]2CC[C@]1(C)CN(CCC[N+](C)(C)C)C2	-4.5%[7.66 µM]	.	.	.	.	.	.
O=[As](O)(O)c1ccc(NCc2ccccc2)cc1	-0.5%[7.66 µM]	.	.	.	.	.	.
C=CCNC(=S)Nc1ccc(OC(=O)Nc2ccc(Cl)c(Cl)c2)cc1	.	-11.1%	3.1%	13.5µM*	19.7%	21.3µM*	26.9µM*
O=C(Nc1n[nH]c(=S)s1)c1ccco1	.	-47.3%	.	?	.	5.36µM*	12µM*
CC(C)(Cl)Cl	.	.	.	.	3.4%[21.7 µM]	.	.
Cc1ccc(NC(=S)Nc2ccc(Cl)c(Cl)c2)c(OC(F)F)c1	-1.6%	-2.5%	-2.5%	5.36µM*	3.2%	?	?
N#C/C(=C/c1ccc(O)c(O)c1)C(=O)NCc1ccc(Cl)cc1	.	.	5.7%	?	.	?	-29.9%
COP(N)(=O)SC (stereo unspecified)	-1.9%	.	.	.	.	.	.
CCN1CC(CNC(=O)c2ccc3nc(Cc4cccc(Cl)c4)oc3c2)CC1=O (stereo unspecified)	.	.	-4.0%	?	.	?	15.1µM*
O=C1NC(=O)N(Cc2ccccc2)C(=O)/C1=C\C=C\c1ccco1	-1.6%	?	-11.6%	-22.5%	-15.0%	.	.
COc1ccc(OC)c(NP(=O)(Oc2ccccc2)Oc2ccccc2)c1	.	.	1.1%	-0.2%	.	.	.
O=C(O)CC1S/C(=N/N=C/C=C/c2ccccc2[N+](=O)[O-])NC1=O (stereo unspecified)	-3.2%	-8.9%	2.2%	?	-9.4%	-33.1%	?
NC(=O)c1cc(S(=O)(=O)N2CCN(c3ccc([N+](=O)[O-])cc3)CC2)cs1	.	.	-5.2%	21.3µM*	.	12µM*	26.9µM*
O=C1C=CC(=O)C(Cl)=C1	-3.0%[39.9 µM]	.	.	.	.	.	.
COc1ccc(CC(=O)Nc2ccc(C#N)c(Cl)c2)cc1S(=O)(=O)N1CCOCC1	.	12.8%	-2.8%	0.1%	.	.	.
O=C(c1cccs1)c1cn(Cc2ccccc2Cl)c2ccccc12	-0.3%	2.9%	1.0%	0.5%	14.4%	.	.
Cc1cccc(C)c1NCc1n[nH]c(=S)n1-c1ccccc1	5.7%	-6.7%	0.9%	?	1.4%	3.01µM*	7.57µM*
COC(=O)c1cccc(NC(=O)N2C[C@H]3C[C@@H](C2)c2cccc(=O)n2C3)c1	.	2.4%	.	3.7%	.	.	.
c1ccc2sc(NC3=NCCN3)nc2c1	-1.1%	-5.6%	.	-7.0%	-6.9%	.	.
CC[C@H](C)[C@H](NC(=O)[C@@H](N)Cc1ccc(O)cc1)C(=O)NCC(=O)N[C@@H](CO)C(=O)N[C@@H](CCCN=C(N)N)C(N)=O	.	.	.	.	8.1%	.	.
O=C(NCC1CCN(Cc2cccc(Cl)c2)CC1)Nc1ccc(Cl)cc1	.	.	-4.9%	?	.	?	?
Fc1ccc(NC(=S)Nc2ccccc2N2CCOCC2)cc1Cl	1.5%	.	0.4%	?	2.9%	4.7%	3.6%
